Measles CPE = protection of cells from measles virus. protection (pct of control), % at 4 µM. Measles virus-infected cells, CPE protection, absorbance. AID 841. 140,000 tested, 1.5% active; in the data active = protection mostly above about 24%, no sharp cut-off; inactive = mostly below about 26%
PTPN22 inh 2 = LYP (human) phosphatase inhibition | 96,000 tested, 0.21% active | AID 640 | recombinant LYP catalytic domain, DiFMUP fluorescence | Q9Y2R2 | inhibition, % at 2 µM;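 active = inhibition at 2 µM at or above a set limit, the screen mean plus 3 SD, cut at about 24% in these data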
sEH inh = blocks human soluble epoxide hydrolase activity. 91,000 tested, 0.34% active. inhibition, % at 2 µM. recombinant human sEH enzymatic activity assay; in the data active = inhibition above about 80%
Target sequence (P34913 whole entry, looked up): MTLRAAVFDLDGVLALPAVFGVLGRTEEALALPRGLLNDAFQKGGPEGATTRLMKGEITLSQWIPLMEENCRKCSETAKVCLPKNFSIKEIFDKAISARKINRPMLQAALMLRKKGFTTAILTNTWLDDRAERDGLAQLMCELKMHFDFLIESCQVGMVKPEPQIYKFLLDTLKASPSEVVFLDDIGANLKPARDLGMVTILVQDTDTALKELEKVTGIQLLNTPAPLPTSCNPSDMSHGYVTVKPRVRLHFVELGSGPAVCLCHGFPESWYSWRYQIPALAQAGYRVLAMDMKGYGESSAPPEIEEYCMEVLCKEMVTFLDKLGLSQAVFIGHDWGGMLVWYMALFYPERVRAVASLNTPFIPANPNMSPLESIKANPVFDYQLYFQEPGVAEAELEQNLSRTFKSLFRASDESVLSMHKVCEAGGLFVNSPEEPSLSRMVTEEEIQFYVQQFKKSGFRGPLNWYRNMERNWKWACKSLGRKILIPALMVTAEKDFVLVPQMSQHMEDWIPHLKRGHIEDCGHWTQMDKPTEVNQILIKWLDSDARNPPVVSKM
sEH act = activators of human soluble epoxide hydrolase. P34913. purified human sEH enzymatic activity, activator screen. activation, % at 2 µM. 91,000 tested, 0.04% active. AID 717; in the data active = activation above about 37%
LYP act = increases human PTPN22 phosphatase activity; Q9Y2R2; recombinant LYP, DiFMUP fluorescence; 0 = plate median, 100 = signal doubled; activation, % at 2 µM; 96,000 tested, 0.11% active; AID 697;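 active = activation at 2 µM above a set limit, the mean plus 5 SD, cut at about 37% in these data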
Large screens that a line does not name were inactive. Shown are actives, neighbours in structure and some others; about 1.7% of the full set was active somewhere.

CN1CCN(CCCC(=O)c2ccc(C3CCCC3)cc2)CC1	none (no result: PTPN22 inh 2, sEH inh, sEH act, LYP act)
O=C(N/N=C/c1ccc(O)cc1)c1csc2ccccc12	sEH inh 84
O=C(C1CC(c2ccc(F)cc2)=NO1)N1CCCc2ccccc21 (stereo unspecified)	none
Cc1ccc(-c2nc3ccccc3c(=O)n2CCCN2CCOCC2)cc1	none
COc1ccc(N(CC(=O)NN=C2CCCC2)S(=O)(=O)c2ccccc2)cc1	Measles CPE 44.0
CCOc1ccc(NC(=O)c2ccc(F)c(S(=O)(=O)N3CCN(c4ccccn4)CC3)c2)cc1	sEH inh 86
CCc1cc2c(nc1CC)CCN(CC/C(C)=N/O[C@@H](C)c1cc(-c3c(C)cc(C)cc3C)no1)C2	Measles CPE 24.5 (no result: PTPN22 inh 2, sEH inh, sEH act, LYP act)
COC(=O)c1ccc(OC(=O)c2ccccc2F)cc1	none (no result: PTPN22 inh 2, sEH inh, sEH act, LYP act)
CC(=O)Nc1ccc(SCC(=O)c2cc(C)n(C)c2C)cc1	Measles CPE 46
Clc1cccc(OCCN2CCN(CCOc3cccc(Cl)c3)CC2)c1	none (no result: PTPN22 inh 2, sEH inh, sEH act, LYP act)
O=C1c2ccccc2C(=O)N1CC1c2ccccc2CCN1C(=O)C1CCCCC1 (stereo unspecified)	none
CCc1ccc(OCC(=O)NC(NC(=S)Nc2ccc(Cl)cc2)C(Cl)(Cl)Cl)cc1 (stereo unspecified)	none (no result: PTPN22 inh 2, sEH inh, sEH act, LYP act)
O=C1NC2(CCc3ccccc3C2)C(=O)N1CCOc1cccc(Cl)c1 (stereo unspecified)	Measles CPE 23.4 (no result: PTPN22 inh 2, sEH inh, sEH act, LYP act)
O=C(c1cn[nH]c1)c1cc(F)ccc1O	Measles CPE 42.2
Cc1ccc(S(=O)(=O)N2CCOCC2)cc1C(=O)N1c2ccccc2Sc2ccccc21	none
COc1ccc(-c2[nH]c3ccccc3c2SCCNC(=O)c2ccccc2)cc1	Measles CPE 32 (no result: PTPN22 inh 2, sEH inh, sEH act, LYP act)
CS(=O)(=O)N1CCN(C(=O)C2c3ccccc3Oc3ccccc32)CC1	Measles CPE 67
O=C(O)c1cccnc1SCC(=O)N1CCCCCC1	none
OCCN1CCN(c2nc(-c3ccccc3)c3cc(Cl)ccc3n2)CC1	Measles CPE 63
COc1ccc(/C=N/NC(=O)c2nn(-c3ccc(Cl)cc3)c(=O)c3c(N)scc23)cc1	none
Cc1ccc(S(=O)(=O)N2CCCN(S(=O)(=O)c3ccc4ccccc4c3)CC2)cc1	none
CCCCCCCC(=O)NC(Nc1ccc(S(N)(=O)=O)cc1)C(Cl)(Cl)Cl (stereo unspecified)	none
O=C(COC(=O)/C=C/c1ccc2c(c1)OCO2)NC1CC1	Measles CPE 26 (no result: PTPN22 inh 2, sEH inh, sEH act, LYP act)
CC(C)(C)NC(=O)COc1ccc(-c2ccccc2)cc1	none
CCOC(=O)C1=C(C)N(CCO)C(=O)NC1c1ccccc1 (stereo unspecified)	none (no result: PTPN22 inh 2, sEH inh, sEH act, LYP act)
CC1(C)Cc2c(sc3nc(N/N=C/c4ccccc4)[nH]c(=O)c23)CO1	Measles CPE 21 (no result: PTPN22 inh 2, sEH inh, sEH act, LYP act)
Cc1csc(-c2cnn(-c3ccccc3)c2NC(=O)c2cccc(C(F)(F)F)c2)n1	Measles CPE 21.6
COC(=O)c1ccc(CSc2nc3c(cnn3-c3ccc(C)c(C)c3)c(=O)[nH]2)o1	Measles CPE 30
Cc1ccc(S(=O)(=O)N(C)CCCC(=O)Nc2cccc3ccccc23)cc1	none (no result: PTPN22 inh 2, sEH inh, sEH act, LYP act)
CCCOc1cccc(/C=N/NC(=O)c2csc(C)c2C)c1	sEH inh 86.4
COc1ccccc1C(=O)NNC(=S)NC(=O)c1ccco1	none (no result: PTPN22 inh 2, sEH inh, sEH act, LYP act)
CC(C)CC(=O)Nc1cccc(NC(=O)CC(C)C)n1	none (no result: PTPN22 inh 2, sEH inh, sEH act, LYP act)
COc1ccc2occ(NC(C)=O)c2c1	Measles CPE 42.2
Cc1cccc(NC(=O)COC(=O)Cc2cccc(C(F)(F)F)c2)c1C	none (no result: PTPN22 inh 2, sEH inh, sEH act, LYP act)
CSc1ccc(-c2c(C#N)c(N)nc3c2CCCC3)cc1	Measles CPE 39.8
Cc1onc(-c2ccccc2Cl)c1C(=O)Nc1ncn[nH]1	none (no result: PTPN22 inh 2, sEH inh, sEH act, LYP act)
Cc1csc(NC(=O)CSc2nnc(NC(=O)COc3ccc(Cl)cc3)s2)n1	none (no result: PTPN22 inh 2, sEH inh, sEH act, LYP act)
CC(c1ccccc1)N1CCn2c(nc3cc(NC(=O)c4cccs4)ccc32)C1 (stereo unspecified)	none
CCN(CC(=O)N1CCN(c2ccccc2)CC1)S(=O)(=O)c1ccc(C)cc1	Measles CPE 63.0 (no result: PTPN22 inh 2, sEH inh, sEH act, LYP act)
O=C(Nc1cccc(Cl)c1)c1ccc(F)c(S(=O)(=O)N2CCN(c3ccccn3)CC2)c1	none (no result: PTPN22 inh 2, sEH inh, sEH act, LYP act)
CN(C)c1ccnc(Oc2ccc(Cl)cc2)c1C#N	none (no result: PTPN22 inh 2, sEH inh, sEH act, LYP act)
CC(=O)/C(C#N)=C1\NC(=O)C(Cc2ccccc2Cl)S1 (stereo unspecified)	Measles CPE 38
COc1ccc(C2SCC(=O)N2CC23CC4CC(CC(C4)C2)C3)cc1 (stereo unspecified)	none
COc1ccc(CCNC(=O)C2CCN(S(=O)(=O)c3ccc(OC)c(OC)c3)CC2)cc1	none
CN(C)S(=O)(=O)c1cc(NC(=O)COC(=O)C2CSC3(C)CCC(=O)N23)ccc1Cl (stereo unspecified)	none (no result: PTPN22 inh 2, sEH inh, sEH act, LYP act)
O=C(NC1CCCCCC1)C1CCN(c2nc3ccccc3o2)CC1	Measles CPE 32.3 (no result: sEH inh, sEH act)
O=C(NCc1ccco1)c1cc(-c2ccco2)on1	Measles CPE 85.2
COc1ccc(O[C@H]2C=C[C@@H](c3ccccc3)O[C@@H]2CO/N=C(\C)CCN2CCCCc3nc(C)c(C)cc32)cc1	Measles CPE 23.3 (no result: PTPN22 inh 2, sEH inh, sEH act, LYP act)
O=C(CCS(=O)(=O)c1ccc(Br)cc1)N1CCN(c2ccc(Cl)cc2)CC1	none
Cc1nnc(N(C)C(=O)c2ccccn2)s1	Measles CPE 53.1
Cc1cc(Cl)ccc1Oc1nccc(N(C)C)c1C#N	Measles CPE 76.2
O=C(O)CSc1ncnc2c1oc1ccccc12	Measles CPE 27
Cc1cccc(-c2nnc(N)s2)c1	Measles CPE 35.8
Cn1c(C(=O)N2COCC2(C)C)cc2c(=O)n3ccccc3nc21	Measles CPE 21.8
O=C1c2cnc3nc(SCc4ccc(Cl)cc4)nn3c2CC2c3ccccc3CCN12 (stereo unspecified)	none
CCn1nc(CC(=O)Nc2nnc(CC(=O)N3CCCC3)s2)c2ccccc2c1=O	none
O=C(NC12CC3CC(CC(C3)C1)C2)N1CCC(O)(c2ccc3c(c2)OCO3)CC1	sEH inh 88
COC(=O)c1cn(C(=O)OC)c2ccccc12	Measles CPE 49.1
CCn1nc(CC(=O)Nc2nnc(CC(=O)N3CCOCC3)s2)c2ccccc2c1=O	Measles CPE 28.4
CCCc1cc(=O)[nH]c(SCC(N)=O)n1	none
Oc1ccc(Br)cc1C=Nc1ccc2c3c(cccc13)CC2	none (no result: PTPN22 inh 2, sEH inh, sEH act, LYP act)
Cc1cc(N2CCN(c3ccccc3Cl)CC2)n2cc(-c3ccccc3)nc2n1	Measles CPE 30
Cc1ccc(-n2[nH]c(C)c(/C=N/Nc3ccc([N+](=O)[O-])cc3[N+](=O)[O-])c2=O)cc1	none (no result: PTPN22 inh 2, sEH inh, sEH act, LYP act)
CC(=O)N(C)C1=C(O)c2ccccc2C(=O)C1=O	Measles CPE 39
CCCCOC(=O)Nc1nnc(CCc2ccccc2)s1	Measles CPE 50.5
C=C(C)CNC(=S)N/N=C1\CCCCc2ccccc21	none (no result: PTPN22 inh 2, sEH inh, sEH act, LYP act)
CC/C(=N\NC(=O)c1ccc(N(C)C)cc1)c1ccccc1	none (no result: PTPN22 inh 2, sEH inh, sEH act, LYP act)

Screening results (PubChem)
